# Screening results from PubChem.
# In the library only some 18% were active in any assay of this set; here they are far more common.
# TDP1 cell CPT = qHTS for Inhibitors of human tyrosyl-DNA phosphodiesterase 1 (TDP1): qHTS in cells in presence of CPT. AID 686979, 2013. actives 12% (n = 420,000). Potency, µM (titrated, usually from 46.2 µM), inactives show top-dose activity change, negative = growth inhibition, hits mostly inhibitors. chicken DT40 Tdp1-/-;hTDP1 cells + 20 nM CPT, ATP luminescence, 48 h; further: nearly all actives have a fitted effect of over 55% in size
#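 Cell growth measured by CellTiter-Glo luminescence after a minimum 48 h, 37 C compound exposure with 20 nM CPT in Tdp1-knockout DT40 cells stably expressing hTDP1, seeded 400/well; qHTS titration format.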
# PLK1 PBD block = qHTS for Inhibitors of PLK1-PDB (polo-like kinase 1 - polo-box domain): Primary Screen. Potency, µM, for the others: max response, negative = inhibition, actives largely listed as inhibitors. Serine/threonine-protein kinase PLK1 (Homo sapiens), P53350. actives 2.8% (n = 360,000). Plk1 PBD binding of FITC phosphopeptide, fluorescence polarization; further: series mostly up to about 57 µM; nearly all actives have a fitted effect of over 65% in size
# Target sequence (P53350 whole entry, looked up, the tested form may be a part): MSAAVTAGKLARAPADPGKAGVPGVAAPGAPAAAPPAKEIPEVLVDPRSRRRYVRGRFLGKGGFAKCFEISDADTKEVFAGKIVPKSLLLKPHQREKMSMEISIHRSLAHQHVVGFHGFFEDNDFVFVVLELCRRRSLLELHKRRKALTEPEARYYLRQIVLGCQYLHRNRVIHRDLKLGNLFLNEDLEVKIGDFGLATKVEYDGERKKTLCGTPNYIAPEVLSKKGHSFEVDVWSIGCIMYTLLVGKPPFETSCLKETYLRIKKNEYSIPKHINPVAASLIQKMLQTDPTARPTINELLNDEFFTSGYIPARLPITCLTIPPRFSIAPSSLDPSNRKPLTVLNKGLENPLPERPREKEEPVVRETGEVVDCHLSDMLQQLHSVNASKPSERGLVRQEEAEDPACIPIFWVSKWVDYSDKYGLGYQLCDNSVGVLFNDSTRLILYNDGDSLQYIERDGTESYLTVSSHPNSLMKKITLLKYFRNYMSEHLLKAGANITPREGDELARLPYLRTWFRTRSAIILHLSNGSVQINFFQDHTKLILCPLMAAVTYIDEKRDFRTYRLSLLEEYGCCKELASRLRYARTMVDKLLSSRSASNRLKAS
# DT40 TDP1 no CPT = qHTS for Inhibitors of human tyrosyl-DNA phosphodiesterase 1 (TDP1): qHTS in cells in absence of CPT; DT40 Tdp1-/- hTDP1 cells, no CPT, ATP luminescence, 48 h; Potency, µM (highest dose often 46.2 µM), inactives show at the top dose activity change, negative = growth inhibition, actives largely listed as inhibitors; actives 15% (n = 420,000); further: nearly all actives have a fitted effect of over 55% in size
#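 Luminescent ATP content (CellTiter-Glo) served as the growth readout. Knockout chicken DT40 cells expressing human TDP1 were exposed to compounds without camptothecin for a minimum 48 hr at 37 °C.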
# KAT2A inh = qHTS Assay for Inhibitors of GCN5L2. Histone acetyltransferase KAT2A (Homo sapiens), Q92830. GCN5L2 HAT assay, ThioGlo1 CoA-SH fluorescence. Potency, µM (doses to about 58.9 µM), for inactives: top-dose activity change, negative = inhibition, hits mostly inhibitors. actives 0.21% (n = 390,000). AID 504327, 2011
#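 qHTS, 1536-well. 20nM enzyme, pH 7.5 HEPES/EDTA/Tween-20 buffer; 15 min compound preinc., RT. Start: 75uM H3(1-25), 70uM AcCoA, 50uM ThioGlo1. Read Ex340/Em540 at t=0 (autofluorescence flag) and t=20 min.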
# VDR inh = Inhibitors of the vitamin D receptor (VDR): qHTS. VDR-SRC2-3 peptide fluorescence polarization, 2 h. actives 0.93% (n = 400,000). Potency, µM, inactives show max response, negative = inhibition, most hits filed as inhibitors. AID 504847, 2011
#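 Compounds are added to VDR with labelled SRC2-3 coactivator peptide and held 2 h at room temperature. Inhibition of the VDR–peptide interaction is then read as a change in fluorescence polarization.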
# TDP1 inh = qHTS Assay for Inhibitors of Tyrosyl-DNA Phosphodiesterase (TDP1). recombinant TDP1, AlphaScreen DNA substrate cleavage. actives 0.28% (n = 350,000). Potency, µM (doses to about 130 µM), for inactives: top-dose activity change, negative = inhibition, usual class: inhibitors; further: nearly all actives have a fitted effect of over 40% in size
#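 Here, a 5' biotin and 3' phosphotyrosine-FITC DNA oligonucleotide reports Tdp1 activity: intact substrate bridges AlphaScreen beads, while cleavage leaves a 3' phosphate and drops signal. All incubations at room temperature.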
# An asterisk follows results filed as active; ? = inconclusive; . = no result given; [ ] = another dose, or the depositor's remark. The call rests on the fitted dose curve; in most records, active means well fitted curve in the direction sought with a large enough effect; inconclusive means small, poorly fitted or top-dose-only effect, or another doubt; inactive means no such curve, though single readings can be large; an effect the other way counts as inactive or inconclusive. On the % scale 0 is the no-effect control and ±100 the full control effect; potency means the concentration at half of the fitted maximal effect.
SMILES,TDP1 cell CPT,PLK1 PBD block,DT40 TDP1 no CPT,KAT2A inh,VDR inh,TDP1 inh
Cc1nc(C)c(C(=O)NCc2nc(-c3cccc(NC(=O)c4ccccn4)c3)oc2C)s1,3.3µM*,.,2.9µM*,.,.,.
Cc1cc(F)ccc1S(=O)(=O)NCC1CC2CCC1C2 (stereo not drawn),-18%,2%,-13%,-1%,7%,.
CCc1cccc2c(C(=O)CN3C(=O)NC4(CCc5ccccc54)C3=O)c[nH]c12 (stereo not drawn),4.6µM*,-3%,4.6µM*,-5%,-11%,1%
COc1ccc(C(=O)NC(=S)NNC(=O)c2cnccn2)cc1,21µM*,-7%,21µM*,2%,-14%,5%
COc1ccc(N2C(=O)Cc3ccccc3C2=O)cc1,?,-3%,13µM*,-15%,-21%,.
O=[N+]([O-])CC(c1ccccc1)c1c[nH]c2ccccc12 (stereo not drawn),7.3µM*,-7%,5.8µM*,.,1%,.
COC(=O)CSC1=C(C#N)C(c2ccc(C)o2)CC(=O)N1 (stereo not drawn),15µM*,-13%,2.9µM*,-7%,-6%,5%
CCCC1CC(C)(c2csc(Nc3ccc(OCC)cc3)n2)OC1=O (stereo not drawn),13µM*,-29%,15µM*,-10%,-3%,10%
Cc1ccc(/C=N/NC(=O)c2cc(C)oc2C)o1,2%,-7%,-5%,-1%,-12%,5%
COc1ccc(CNc2nc3ccccc3n2Cc2ccccc2)cc1OC,?,-8%,18µM*,-3%,1%,6%
CC1(C)Oc2ccc(C#N)cc2[C@@H](OC2=CC(=O)CC2)[C@@H]1O,-10%[92.5 µM],.,2%[92.5 µM],-7%,9%,-2%
COC(=O)C1=C(C)N(Cc2ccccc2)C2=C(C(=O)c3ccccc3)C(c3ccccc3)[C@@](O)(C(=O)OC)C(=O)N2C1c1ccccc1 (stereo partly drawn),.,.,.,.,.,4%[21 µM]
Cc1ccc(NC(=O)c2c(NC(=O)c3ccccc3Cl)sc3c2CCC3)cc1,?,.,?,-7%,-8%,0%[12.3 µM]
CCOc1ccc(NC(=O)C/C(C)=N/NC(=O)COc2ccc(Br)cc2C)cc1,-5%,-3%,-18%,-8%,8%,.
O=C(Nc1nnc(S(=O)(=O)N2CCOCC2)s1)c1ccc(F)cc1,11%,-6%,-4%,-3%,6%,5%
c1c2c(cc3sc(N4CCOCC4)nc13)OCO2,-19%,27µM*,?,-3%,?,4%
Cc1ccc2ccc(C3C(=O)c4ccccc4C3=O)nc2c1,?,-19%,?,.,24%,.
COc1cccc(OCCSc2nc(N)cc(N)n2)c1,?,-9%,21µM*,-2%,-6%,4%
Cc1ccc(CN(Cc2ccccc2)C(=S)NCC(=O)NCc2cccnc2)o1,?,?,-11%,-16%,-14%,6%
COCc1cc(N2CCCCC2)nc(-c2ccccc2)n1,10µM*,27µM*,18µM*,-16%,?,-3%
Cc1nc(N)ncc1-c1ccc2c(c1)OCO2,5%,5%,-22%,?,0%,.
COc1ccc(/C=N/Nc2ncnc3sc4c(c23)CCCC4)cc1OC,?,-8%,16µM*,3%,-12%,3%
CCCCCCC(O)(c1ccc(OC)cc1)C(CN1CCOCC1)c1ccccc1 (stereo not drawn),?,-15%,?,-16%,20%,.
COc1cccc(C(=O)N/N=C(\CC(C)C)c2ccccc2)c1,?,-9%,?,2%,-8%,3%
CC1SC(=S)N(c2ccc(N(C)C)cc2)C1=O (stereo not drawn),?,?,-20%,?,32µM*,.
SMILES,TDP1 cell CPT,PLK1 PBD block,DT40 TDP1 no CPT,KAT2A inh,VDR inh,TDP1 inh
CCC1Sc2ccc(S(=O)(=O)CCC(=O)Nc3cccc(Br)c3)cc2NC1=O (stereo not drawn),-25%,12µM*,5%,-5%,-28%,-11%
CCOc1ccc2nc(NC(=O)NC3CCCCC3)sc2c1,?,-12%,21µM*,-1%,-1%,6%
CC(C)CN1CCC(=O)N(CCOc2ccccc2)CC1,-1%,-3%,0%,-1%,5%,.
CN(C)c1ccc(NC(=O)COC(=O)Cn2nnc3ccccc32)cc1,-4%,1%,-2%,-6%,?,8%
COC(=O)C1CCN(Cc2ccc3c(c2)CN(C(=O)c2cc(C)on2)CCO3)CC1,10%[9.04 µM],.,-18%,.,.,.
COc1ccc(C(CNC(=O)c2cc3ccccc3cc2OC)N2CCCC2)cc1 (stereo not drawn),?,4%,?,0%,1%,4%
COc1cc(/C=C2\SC(=O)N(CCNC(=O)c3cnc(C)cn3)C2=O)cc(OC)c1OC,?,-4%,18µM*,-7%,-10%,.
COCC(=O)N1CCC(n2nccc2NC(=O)CCOc2ccccc2)CC1,0%,5%,-5%,-1%,-11%,4%
O=C(Cc1ccccc1[N+](=O)[O-])N1CCN(S(=O)(=O)c2ccccc2)CC1,-11%,-10%,-6%,-13%,-5%,1%
COc1ccc(Cl)cc1C(=O)NC(=S)Nc1cc(-c2nc3ccccc3[nH]2)ccc1C,?,-18%,15µM*,-10%,-14%,-9%
CCOc1ccc(N2C(=O)CC(N)C2=O)cc1 (stereo not drawn),1.8µM*,-21%,2.6µM*,-10%,-3%,3%
